# Assay outcomes from PubChem.
# Most compounds without a hit are left out; they make up all but 2.6% or so of the library.
# Cruzain inh Det = cruzain (T. cruzi) inhibition with detergent. P25779. purified cruzain, Z-FR-AMC fluorescence, 0.01% Triton. Potency, µM, for the others: max response, negative = inhibition, most hits filed as inhibitors. hit rate 0.43% among 200,000;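 further: plate controls were neutral wells for no effect and buffer without enzyme for full effect; nearly all actives have a fitted effect of over 40% in size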
# Target sequence (P25779 123-467 limits assumed): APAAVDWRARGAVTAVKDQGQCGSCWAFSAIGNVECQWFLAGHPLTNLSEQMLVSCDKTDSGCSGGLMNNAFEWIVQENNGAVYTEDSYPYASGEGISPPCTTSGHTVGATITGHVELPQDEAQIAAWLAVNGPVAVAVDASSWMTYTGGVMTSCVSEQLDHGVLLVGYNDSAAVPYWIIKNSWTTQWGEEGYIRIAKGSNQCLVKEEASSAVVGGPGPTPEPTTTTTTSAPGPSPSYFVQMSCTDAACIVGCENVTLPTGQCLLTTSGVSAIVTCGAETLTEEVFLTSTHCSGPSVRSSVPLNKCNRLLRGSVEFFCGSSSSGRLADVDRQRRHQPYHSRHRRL
#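 Compounds were screened in titration against cruzain (1.5 nM) with 0.01% Triton X-100 to counter colloidal aggregation. Activity was the AMC fluorescence increase over 60 s after adding 2 uM Z-FR-AMC at pH 5.5.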
# Cruzain noTriton = blocks cruzain activity in detergent-free assay | P25779 | purified cruzain, Z-FR-AMC fluorescence, no detergent | Potency, µM, for inactives: max response, negative = inhibition, usual class: inhibitors | hit rate 2.3% among 200,000 | AID 1476;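 further: plate controls were enzyme without inhibitor for no effect and buffer without enzyme for full effect; nearly all actives have a fitted effect of over 40% in size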
#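 Detergent-free condition (0.00005% Triton X-100) in acetate buffer pH 5.5 with DTT. 1.5 nM enzyme and compound were pre-mixed 15 min, then 2 uM Z-FR-AMC substrate added; reaction progress from fluorescence change between first and third reads (60 s).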
# * hit, by the source's call; ? = inconclusive; ! = not confirmed by another sample. The call rests on the fitted dose curve; in most records, active means well fitted curve in the direction sought with a large enough effect; inconclusive means small, poorly fitted or top-dose-only effect, or another doubt; inactive means no such curve, though single readings can be large; an effect the other way counts as inactive or inconclusive. Potency means the concentration at half of the fitted maximal effect.
SMILES,Cruzain inh Det,Cruzain noTriton
CCOc1ccc(NC(=O)CCc2nnc3n(C)c(=O)c4sccc4n23)cc1,2.8%,9.5%
O=C(CSc1nnc(-c2ccco2)o1)c1ccc(F)c(F)c1,3.7%,-2.7%
O=C(CN(c1cccc(C(F)(F)F)c1)S(=O)(=O)c1ccccc1)Nc1cccc(Cl)c1,-6.1%,-6.0%
COc1ccc(Oc2ncc3nc(-c4cccs4)c(=O)n(Cc4cccs4)c3n2)cc1,3.9%,7.94µM*
Cc1ccc(C2=N/C(=C\c3c(C)nn(-c4ccccc4)c3N3CCCC3)C(=O)O2)cc1,1µM*,1.58µM*
O=C(c1ccccc1)c1nc2ccccc2n(CCCn2c(=O)c(C(=O)c3ccccc3)nc3ccccc32)c1=O,-0.6%,10µM*
Fc1ccccc1Cn1c(-c2ccccc2)nc2ccccc21,1.0%,3.3%
COc1ccc(NS(=O)(=O)c2ccc(NC(=O)N3CCCC3)cc2)cc1,-0.6%,-1.8%
Cc1sc(NC(=S)NC(=O)c2ccc(C(C)(C)C)cc2)c(C#N)c1C,1.3%,10µM*
CC1CCc2c(sc(NC(=O)COC(=O)c3ccccc3NCc3ccco3)c2C#N)C1 (stereo unspecified),5.5%,15.8µM*
CC(=O)Nc1ccc(NC(=O)Cn2c(-c3ccc(F)cc3)cnc2SCC(=O)Nc2c(C)cccc2C)cc1,1.3%,20µM*
COc1ccc(CCNC(=O)c2ccc3c(c2)CCN3S(=O)(=O)c2ccc(C)cc2)cc1,0.7%,-6.0%
COc1cccc(Nc2ncc3ncc(=O)n(C)c3n2)c1,-5.0%,-18.5%
Cc1ccc(-c2nc(CCNC(=O)C(=O)Nc3c(C)cccc3C)cs2)cc1,6.9%,18.0%
COC(=O)c1ccc(/C=N/Nc2nc(-c3ccc(C)cc3)cs2)cc1,-11.0%,12.6µM*
C/C(=N/NC(=O)c1ccc(C)s1)c1cccc(NC(=O)COc2ccc(Cl)cc2Cl)c1,-1.2%,12.6µM*
CCOC(=O)CNC(=O)c1ccccc1,-2.2%,5.5%
CC(C)(C)NC(=O)CSc1nncn1-c1ccccc1,-1.8%,-0.3%
CS(=O)(=O)Oc1ccccc1/C=C1/N=C(c2ccc(F)cc2)OC1=O,14.1µM*,15.8µM*
CC(=O)N1CCc2nc3sc(C(=O)Nc4ccc(Cl)cc4F)c(N)c3c(C(F)(F)F)c2C1,1.1%,-8.9%
CCOC(=O)c1cc(-c2ccccc2)n(CCCC(=O)Nc2ccc(C)cc2Cl)c1C,-0.4%,0.1%
Cc1ccc(CNC(=O)C2CCN(c3nc4ccc(C)cc4[nH]3)CC2)cc1,-7.7%,5.2%
Cc1ccc(-c2nnn(CC(=O)Nc3ccc4nn(-c5ccccc5)nc4c3)n2)o1,-7.5%,10µM*
Cc1ccc(O)c(NC(=O)c2cc3nc4c(c(C(F)(F)F)n3n2)CCc2ccccc2-4)c1,-1.8%,10µM*
CCN(CC)c1ccc(NS(=O)(=O)c2ccc3c(c2)CCCN3C(C)=O)c(C)c1,-0.6%,-7.5%
SMILES,Cruzain inh Det,Cruzain noTriton
CC(=O)c1ccc(NC(=O)C(=O)c2cn(CC(=O)N3CCCCC3)c3ccccc23)cc1,2.6%,10µM*
COc1ccc(NC(=O)c2cc3c(=O)n(Cc4cccs4)ccc3nc2C)c(OC)c1,-5.6%,?
COc1cc(/C=N/Nc2ccccc2)ccc1OC(=O)c1cccs1,-2.6%,12.6µM*
COc1cc(/C=N/NC(=O)COc2ccc(C)cc2)ccc1OC(=O)c1cccs1,-5.3%,?
NC1=NC(=O)/C(=C\C=C\c2ccccc2)S1,3.5%,?
O=C(NNC(=O)c1sc2cccc(Cl)c2c1Cl)NC1CCCCC1,-9.0%,-7.2%
COCCN(Cc1ccc(C)c(Br)c1)S(=O)(=O)c1ccc2[nH]c(=O)ccc2c1,-2.6%,-0.6%
Cc1ccc(/C=N/NC(=O)c2cccc([N+](=O)[O-])c2)o1,-5.1%,2.1%
Oc1cccc(NC(=S)Nc2ccc(SC(F)F)cc2)c1,-5.4%,-2.1%
O=C(Nc1nc(-c2ccc(Cl)s2)cs1)c1cccs1,-8.3%,?
CC(=O)c1cccc(NC(=O)Cn2ccn3nc(-c4ccccc4)cc3c2=O)c1,-0.2%,-0.6%
Cc1cccc(C(=O)NCc2cn3cccc(C)c3n2)c1,1.1%,3.7%
O=C(Nc1cccc(Cl)c1)Nc1cccc(Cl)c1,-11.2%,1.8%
COc1cc(/C=N/Nc2nc3ccccc3s2)ccc1OC(=O)c1ccccc1F,-3.1%,?
Cc1cccc(-c2nc(N3CCN(c4ccc(F)cc4)CC3)c3ccccc3n2)c1,0.0%,3.9%
CCOC(=O)c1ccccc1NC(=O)CSc1ncc2c(n1)-c1ccccc1N(CC)S2(=O)=O,-3.3%,-27.3%
CCN1CCN(C(c2ccc(OC)cc2)c2c(O)cc(C)n(Cc3ccco3)c2=O)CC1 (stereo unspecified),1.9%,?
COc1ccc(N(C(=O)c2cccc(C)c2)S(=O)(=O)c2ccc(Cl)cc2)cc1,-3.0%,-29.5%
COc1ccccc1N1CCNCC1,2.6%,9.7%
COc1ccc(N2CCN(Cc3cc(=O)oc4ccc(C)cc34)CC2)cc1,-0.2%,?
O=C(Nc1ccc2nc(-c3ccco3)c(-c3ccco3)nc2c1)N1CCN(c2ccccn2)CC1,14.1µM*,2.51µM*
O=C(Nc1nccs1)C1CCCN(S(=O)(=O)c2cccc3cccnc23)C1 (stereo unspecified),1.0%,3.2%
COc1cc2nc(SCc3ccc(Cl)cc3Cl)n(Cc3cccs3)c(=N)c2cc1OC,0.3%,7.94µM*
COc1cc2c(cc1NC(=O)c1ccncc1)oc1ccccc12,-8.6%,?
CSc1ncc(Cl)c(C(=O)N(Cc2ccc(C)cc2)C2CCS(=O)(=O)C2)n1 (stereo unspecified),-3.6%,-6.4%
SMILES,Cruzain inh Det,Cruzain noTriton
CC1(C)CC(=O)c2cc(-c3nc(-c4ccccc4)cs3)c(=O)[nH]c2C1,-2.0%,-3.2%
COc1cccc(NC(=O)c2nn(-c3ccc(C)cc3)c(=O)n(C)c2=O)c1,-5.7%,20.0%
Cc1c(C(=O)N(C)C2CCCCC2)sc2nc3ccc(N)cc3n12,2.1%,-6.6%
COc1ccccc1CNC(=O)Cc1c(C)c2c(cc(C)c3c(C)c(C)oc32)oc1=O,1.4%,-6.3%
O=C(CSc1nccn1-c1cccc(Cl)c1)Nc1cccc2ccccc12,-6.1%,5.1%
CC(C)CSc1nnc2c(n1)[nH]c1ccccc12,-1.3%,-26.3%
CC1CCc2c(sc(NC(=O)COc3ccccc3C(C)(C)C)c2C#N)C1 (stereo unspecified),-0.9%,-7.7%
O=C(Nc1cc(Sc2ccccn2)cc([N+](=O)[O-])c1)c1ccc([N+](=O)[O-])cc1,-0.4%,31.6µM*
O=C(CSc1nnc(-c2ccc(F)cc2)c2ccccc12)Nc1c(F)cccc1F,-6.9%,15.8µM*
CC(/C=C/c1ccccc1)=N\Nc1nc(-c2ccccc2)cs1,0.4%,25.1µM*
Cc1ccc(-n2cnc3cc(C(=O)NCc4ccc(F)cc4)ccc32)c(C)c1,0.8%,9.9%
Cc1ccc(C(C)C)c(OCC(=O)N2CCC(c3nc4ccccc4o3)CC2)c1,-10.8%,?
COC(=O)c1ccccc1NC(=O)CSc1nc(=O)cc(N)n1-c1ccccc1,25.1µM*,-1.2%
CCn1c2ccccc2c2cc(NC(=O)Cc3ccc(S(=O)(=O)N4CCOCC4)s3)ccc21,-2.1%,15.8µM*
Cc1ccccc1NC(=O)CCn1nc(-c2ccccc2)c2ccccc2c1=O,-0.8%,-0.9%
